# Measurements as given in PubChem BioAssay.
# Active and inactive are the calls of the source. Unless noted, no rule for the calls is given here.
# Experiments:
# [1] = A549 cell viability effects, profiling panel, calcein-AM fluorescence, 48 h, basal (AID 1162); conditions: higher = more signal; also: test concentration not given here
# [2] = adipocyte viability effects, profiling panel, cell-based, 3T3-L1 adipocytes, calcein-AM fluorescence, 48 h, basal (AID 1163); conditions: 3T3-L1 adipocytes viability, higher = more signal; also: test concentration not given here
# [3] = HepG2 cell viability effects, profiling panel, calcein-AM fluorescence, 48 h, basal (AID 1164); conditions: higher = more signal; also: test concentration not given here
# [4] = MM1S cell viability effects, profiling panel, calcein-AM fluorescence, 48 h, basal (AID 1165); conditions: higher = more signal;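 also: viability of MM1S multiple myeloma cells under basal unstimulated conditions; test concentration not given here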
# [5] = basal RPMI8226 viability, no added stimulus, profiling panel, cell-based, calcein-AM fluorescence, 48 h, PK04 Diversity Set (AID 1166); conditions: RPMI8226 myeloma viability, higher = more signal;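 also: cells grown under basal conditions without added stimulus; test concentration not given here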
# [6] = basal HepG2 mitochondrial membrane potential changes, profiling panel, cell-based, JC-1 fluorescence, 24 h, 100 nL compound (AID 1167); conditions: higher = more signal; also: test concentration not given here
# [7] = basal 3T3-L1 adipocyte mitochondrial potential changes, profiling panel, cell-based, JC-1 fluorescence, 3T3-L1 adipocytes, 24 h, 100 nL compound (AID 1168); conditions: JC-1 mitochondrial fluorescence, higher = more signal, called active from +8 up or from −8 down; also: test concentration not given here
# [8] = basal RPMI8226 mitochondrial membrane potential changes, profiling panel, cell-based, JC-1 fluorescence, 24 h, 100 nL compound (AID 1169); conditions: RPMI8226 myeloma, JC-1 mitochondrial potential fluorescence, higher = more signal; also: test concentration not given here
# [9] = basal MM1S mitochondrial membrane potential changes, profiling panel, cell-based, JC-1 fluorescence, 24 h, 100 nL compound (AID 1170); conditions: higher = more signal; also: test concentration not given here
# [10] = A549 lung cancer cell viability effects, profiling panel, resazurin fluorescence, 24 h, PK04 Diversity Set (AID 1171); conditions: higher = more signal, called active from +8 up or from −8 down; also: test concentration not given here
# [11] = HepG2 liver cancer cell viability effects, profiling panel, resazurin fluorescence, 24 h, PK04 Diversity Set (AID 1172); conditions: higher = more signal; also: test concentration not given here
# [12] = basal S. cerevisiae growth modulation, no modifier, primary screen, OD600, strain BY4716, 24 h, basal condition (AID 1173); conditions: OD600, 24 h, higher = more signal, called active from +8 up or from −8 down
# [13] = MM1S myeloma cell viability, profiling panel, resazurin fluorescence, basal, 24 h, PK04 Diversity Set (AID 1174); conditions: higher = more signal, called active from +8 up or from −8 down;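 also: MM1S multiple myeloma cell line; test concentration not given here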
# [14] = target: Dihydroorotate dehydrogenase (quinone), mitochondrial (Plasmodium falciparum (isolate 3D7)) (UniProt Q08210); assay: PfDHODH enzyme inhibitors, primary screen, biochemical, C-terminal His tag, absorbance 600 nm (AID 1175); conditions: DCIP absorbance 600 nm, higher = more signal, called active from +8 up or from −8 down;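 also: recombinant parasite enzyme with a five histidine tag at its C terminus; test concentration not given here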
# [15] = P. aeruginosa biofilm formation inhibitors, primary screen, strain PAO1, LB-PBS medium, absorbance 600 nm (AID 1176); also: test concentration not given here; conditions: P. aeruginosa PAO1 growth/biofilm, A600, 12 h; higher = more signal
# [16] = S. cerevisiae RM11-1a growth modifiers, primary screen, strain RM11-1a, OD600, basal, 24 h (AID 1177); conditions: OD600, 24 h, higher = more signal, called active from +8 up or from −8 down;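 also: cultures grown under basal conditions with no added stressor; test concentration not given here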
# [17] = E. coli acrAB mutant growth effects, primary screen, E. coli filamentation inducers, strain DRC39, OD650, 24 h (AID 1178); conditions: higher = more signal, called active from +8 up or from −8 down;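 also: growth measured as culture turbidity by optical density at 650 nm; test concentration not given here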
# [18] = E. coli acrAB mutant growth effects, primary screen, E. coli filamentation inducers, strain DRC39, OD650, 48 h (AID 1179);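 also: screen aims at cell division blockers that make cells filament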; conditions: E. coli DRC39 delta-acrAB growth, higher = more signal, called active from +8 up or from −8 down
# [19] = RPMI8226 myeloma cell viability, profiling panel, resazurin fluorescence, basal, 24 h, PK04 Diversity Set (AID 1180); conditions: higher = more signal;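 also: RPMI8826 multiple myeloma cell line at 5000 cells per well; test concentration not given here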
# [20] = target: E3 ubiquitin-protein ligase XIAP (Homo sapiens) (UniProt P98170); assay: XIAP binders, primary screen, biophysical, small-molecule microarray, fluorescence 635 nm (AID 1181); conditions: small-molecule microarray binding, higher = more signal;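 also: score merges 667 nm emission and signal to noise over triplicate slides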
# Sequence of E3 ubiquitin-protein ligase XIAP (Homo sapiens) (P98170 whole entry, looked up): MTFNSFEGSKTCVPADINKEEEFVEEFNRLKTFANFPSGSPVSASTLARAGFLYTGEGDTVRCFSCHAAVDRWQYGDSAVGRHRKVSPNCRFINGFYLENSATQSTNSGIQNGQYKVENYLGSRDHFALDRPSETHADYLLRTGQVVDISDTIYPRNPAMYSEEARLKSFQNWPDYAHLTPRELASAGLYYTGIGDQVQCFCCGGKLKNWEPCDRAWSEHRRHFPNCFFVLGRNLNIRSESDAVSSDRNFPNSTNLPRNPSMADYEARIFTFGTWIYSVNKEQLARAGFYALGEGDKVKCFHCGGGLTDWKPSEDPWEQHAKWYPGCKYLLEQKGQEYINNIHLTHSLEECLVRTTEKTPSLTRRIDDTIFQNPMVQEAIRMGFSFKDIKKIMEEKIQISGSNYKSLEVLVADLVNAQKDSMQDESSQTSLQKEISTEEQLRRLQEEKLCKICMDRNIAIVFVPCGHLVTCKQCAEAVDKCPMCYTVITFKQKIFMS
# Sequence of Dihydroorotate dehydrogenase (quinone), mitochondrial (Plasmodium falciparum (isolate 3D7)) (Q08210 whole entry, looked up): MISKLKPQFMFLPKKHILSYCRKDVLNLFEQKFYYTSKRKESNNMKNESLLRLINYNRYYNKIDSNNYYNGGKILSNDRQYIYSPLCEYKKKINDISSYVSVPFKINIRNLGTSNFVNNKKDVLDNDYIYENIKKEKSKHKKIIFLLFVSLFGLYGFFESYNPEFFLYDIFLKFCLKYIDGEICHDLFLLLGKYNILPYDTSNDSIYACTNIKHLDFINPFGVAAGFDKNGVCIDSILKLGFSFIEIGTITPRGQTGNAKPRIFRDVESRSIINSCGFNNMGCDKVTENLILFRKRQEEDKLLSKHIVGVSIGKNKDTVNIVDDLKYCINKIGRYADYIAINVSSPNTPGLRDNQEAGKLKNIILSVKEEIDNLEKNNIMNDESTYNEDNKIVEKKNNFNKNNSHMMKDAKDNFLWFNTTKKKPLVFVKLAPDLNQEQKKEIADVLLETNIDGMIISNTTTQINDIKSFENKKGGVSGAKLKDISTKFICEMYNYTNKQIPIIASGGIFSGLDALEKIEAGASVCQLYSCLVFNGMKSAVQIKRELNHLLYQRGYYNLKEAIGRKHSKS
Compound,z-score [1],z-score [2],z-score [3],z-score [4],z-score [5],z-score [6],z-score [7],z-score [8],z-score [9],z-score [10],z-score [11],z-score [12],z-score [13],composite z-score [14],z-score [15],z-score [16],z-score [17],z-score [18],z-score [19],composite z-score [20]
C=CCOC(=O)[C@@H]1[C@H]2C(=O)O[C@H](c3ccccc3)[C@H](c3ccccc3)N2[C@H](c2ccc(OCCOC(=O)[C@H]3C[C@H]4C(=O)N[C@@H](CCCCN(C)C)C(=O)N4[C@H]3c3ccc(O)cc3)cc2)[C@@]12C(=O)Nc1ccc(I)cc12,-0.191,-0.357,0.278,-0.644,-1.11,0.309,1.33 (inactive),-0.35,-0.933,0.923 (inactive),-0.148,-0.679 (inactive),-0.467 (inactive),-2.47 (inactive),1.34 (inactive),1.6 (inactive),-0.466 (inactive),0.236 (inactive),-0.431,-0.224
CCOc1cc(C(O)C2C=CC3C(=O)N(c4ccccc4)C(=O)C3N2Nc2ccccc2F)ccc1O (stereo not given),0.0113,0.521,0.294,-0.495,-0.18,-1.58,-0.945 (inactive),-0.853,0.699,-0.928 (inactive),-1.42,-3.57 (inactive),-0.454 (inactive),0.717 (inactive),0.931 (inactive),1.78 (inactive),-0.223 (inactive),-0.541 (inactive),-0.318,-0.273
CC(=O)OCC1C2CC[C@H]3C(OCc4ccc(F)cc4C(F)(F)F)OC[C@]4(C)[C@H]3C2=C(CN4C(=O)OC(C)(C)C)[C@H](C)C1COC(C)=O (stereo not given in full),-0.647,-0.0623,-0.174,-2.29,-1.93,2.61,-0.984 (inactive),-0.606,-1.3,0.892 (inactive),-1.11,1.69 (inactive),-1.34 (inactive),0.182 (inactive),1.14 (inactive),1.93 (inactive),-1.47 (inactive),-0.748 (inactive),-1.18,0.691
C=CCOC(=O)[C@H]1[C@@H]2C(=O)O[C@@H](c3ccccc3)[C@@H](c3ccccc3)N2[C@@H](c2ccc(OCCOC(=O)[C@H]3C[C@H]4C(=O)N[C@@H](CC(C)C)C(=O)N4[C@H]3c3ccc(O)cc3)cc2)[C@]12C(=O)Nc1ccccc12,0.0118,-0.382,0.414,0.178,0.34,-1.78,1.05 (inactive),-0.485,-1.19,1.96 (inactive),0.0682,1.1 (inactive),0.407 (inactive),-0.976 (inactive),2.65 (inactive),2.67 (inactive),0.376 (inactive),1.02 (inactive),0.862,-0.0078
COC(=O)[C@@]1(Cc2ccc(F)cc2)[C@H]2c3cc(C(=O)N4CCCC4)n(Cc4cc(F)cc5c4OCOC5)c3C[C@H]2CN1C(=O)c1ccccc1,-1.14,0.364,-1.02,-1.54,-1.55,3.05,-0.484 (inactive),-0.512,-0.744,-1.02 (inactive),-1.29,1.9 (inactive),-0.931 (inactive),-0.224 (inactive),-0.25 (inactive),1.31 (inactive),0.462 (inactive),-1.11 (inactive),-2.88,0.334
CC1CC/C=C\[C@H]2OC34C=CCN(Cn5nnc6ccccc65)C(=O)[C@H]3N(CCCCCCO)C(=O)[C@@H]4C2C(=O)O1 (stereo not given in full),0.264,-0.0662,0.91,1.95,0.456,1.63,0.53 (inactive),0.8,-0.657,0.0188 (inactive),0.535,-0.705 (inactive),0.501 (inactive),-0.374 (inactive),0.137 (inactive),0.85 (inactive),0.816 (inactive),0.703 (inactive),1.16,-0.244
COc1cc(OC)c(C(O)C2C=CC3C(=O)N(c4ccccc4)C(=O)C3N2Nc2ccc(C(C)C)cc2)cc1Br (stereo not given),2.48,-1.15,1.49,-0.534,-0.203,-0.115,-0.171 (inactive),-0.126,-0.66,-0.101 (inactive),0.092,-4.46 (inactive),-0.263 (inactive),0.145 (inactive),2.24 (inactive),0.171 (inactive),0.238 (inactive),0.48 (inactive),0.289,0.0838
CC(C)C(CO)N1C(=O)[C@@H]2C3C(=O)OCCC/C=C\[C@H]3OC23C=CCN(Cc2ccccc2)C(=O)[C@@H]13 (stereo not given in full),0.214,-0.0826,0.728,0.441,-0.0976,0.161,0.256 (inactive),-0.687,0.942,0.777 (inactive),0.49,-0.612 (inactive),0.607 (inactive),-0.479 (inactive),-1.03 (inactive),-0.0566 (inactive),1.15 (inactive),0.755 (inactive),1.14,-0.166
COC(=O)c1cccc([C@H]2OC(=CC(=O)OC(C)C)C[C@@H](c3cccc(C(=O)OC)c3)O2)c1,-0.921,0.229,-0.248,-3.15,-1.64,-0.571,-1.52 (inactive),-1.08,-2.76,-0.0417 (inactive),-0.674,-2.43 (inactive),-0.799 (inactive),-0.351 (inactive),0.188 (inactive),-0.258 (inactive),-0.435 (inactive),-0.0196 (inactive),0.0732,0.378
C=C(C)[C@@H]1CC=C(C(O)C2C=CC3C(=O)N(c4ccccc4)C(=O)C3N2Nc2ccc([N+](=O)[O-])cc2)CC1 (stereo not given in full),0.485,0.153,0.736,-0.807,-0.493,-0.307,-2.47 (inactive),-0.507,0.451,-0.963 (inactive),-0.783,0.139 (inactive),-0.66 (inactive),1 (inactive),0.741 (inactive),0.526 (inactive),-1.17 (inactive),-1.37 (inactive),-0.204,-0.0848
COc1ccc([Si](C)(C)[C@@H]2[C@@H](CC(=O)N(CCO)Cc3ccccc3)O[C@]3(C(=O)N(Cc4ccc(N5C(=O)c6cccc7cccc5c67)cc4)c4ccccc43)[C@H]2C)cc1,-0.538,0.427,-1.43,-1.82,-3.52,-0.038,0.161 (inactive),-1.02,-1.18,-1.51 (inactive),-1.17,1.21 (inactive),-1.48 (inactive),-0.992 (inactive),1.56 (inactive),2.5 (inactive),0.302 (inactive),-0.22 (inactive),-1.85,0.237
COC(=O)[C@@]1(Cc2ccc(OC)cc2)[C@H]2c3cc(C(=O)N4CCCC4)n(Cc4c(CO)[nH]cc(C)c4=O)c3C[C@H]2CN1C(=O)c1ccccc1,-0.37,0.454,0.375,-0.206,0.501,2.94,0.926 (inactive),0.166,-1.19,0.582 (inactive),0.229,0.684 (inactive),0.421 (inactive),-1.21 (inactive),0.548 (inactive),0.124 (inactive),0.153 (inactive),1.17 (inactive),0.572,0.477
CC(C)C(=C=CC[C@H](O)c1ccccc1OCCO)C[C@H](O)COCc1ccccc1,0.827,-0.0066,0.245,-2.9,-1.15,-0.0954,-0.307 (inactive),-0.823,-0.662,-0.0334 (inactive),-0.0813,-1.07 (inactive),-0.271 (inactive),-2.12 (inactive),0.731 (inactive),-0.154 (inactive),-0.145 (inactive),-0.306 (inactive),-0.921,0.17
CO[C@H]1O[C@H](CO)[C@@H](OC(=O)Nc2ccc3c(c2)OCO3)[C@H](OC(=O)Nc2ccccc2-c2ccccc2)[C@H]1OC(=O)Nc1ccccc1-c1ccccc1,-3.97,0.548,-3.71,-3.34,-2.72,0.0319,2.04 (inactive),-0.819,-1.76,-3.84 (inactive),-2.5,2.05 (inactive),-2.94 (inactive),0.656 (inactive),0.553 (inactive),4.05 (inactive),0.335 (inactive),-0.303 (inactive),-2.63,0.441
CCN(CC)c1ccc(N2CC=CC34O[C@@H]5C=CCCOC(=O)C5[C@H]3C(=O)N(C(C)CO)[C@@H]4C2=O)cc1 (stereo not given in full),-0.0735,-0.456,0.316,0.241,0.333,0.408,0.0389 (inactive),-0.487,0.0276,0.586 (inactive),0.452,-0.315 (inactive),0.172 (inactive),-0.0558 (inactive),0.398 (inactive),0.126 (inactive),-0.491 (inactive),-0.693 (inactive),0.399,0.741
O=C(NCc1ccccc1)[C@@H]1c2ccccc2C(=O)N(Cc2cc(C(F)(F)F)cc(C(F)(F)F)c2)[C@H]1c1ccc(CO)cc1,-0.108,1.79,-0.139,0.635,-0.487,1.45,0.125 (inactive),-0.586,-1.15,-0.281 (inactive),-0.527,-0.247 (inactive),0.3 (inactive),0.819 (inactive),0.338 (inactive),1.06 (inactive),0.324 (inactive),0.0181 (inactive),1.03,-0.147
C=CC[C@@]1(C(=O)N(C)C)N=C(c2ccc(OCCCO)cc2)O[C@@H]1c1ccccc1CN=[N+]=[N-],1.01,-0.114,1.41,-1.81,-1.58,1.67,0.53 (inactive),-0.797,-0.479,0.189 (inactive),-0.0494,-0.266 (inactive),-0.138 (inactive),0.59 (inactive),-0.345 (inactive),0.586 (inactive),0.159 (inactive),0.374 (inactive),-0.368,-0.163
COc1cc(CO)cc(I)c1O[C@H]1C=C(C(=O)NCCO)C[C@@H]2O[C@H]12,-0.42,0.254,-0.697,0.264,-3.2,-0.873,-0.389 (inactive),-0.443,-0.52,-1.41 (inactive),-0.876,-11.2 (active),-0.0563 (inactive),-1.32 (inactive),-0.0339 (inactive),1.69 (inactive),-0.364 (inactive),-0.475 (inactive),-0.408,0.305
